VCAM1 TNFa inh = reduces TNF alpha induced VCAM1 expression in HUVEC. inhibition, % at 2 µM. AID 802. HUVEC TNFa-induced VCAM-1 immunofluorescence, high-content imaging. 95,000 tested, 0.48% active;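 active = inhibition above the batch mean plus 3 SD, with images confirmed as a hit by eye, cut at about 37% in these data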;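 also: 0% = TNF-stimulated DMSO wells and 100% = unstimulated control wells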
E-sel TNF inh = blocks E-selectin expression induced by TNF alpha | 120,000 tested, 0.71% active | HUVEC TNFa-induced E-selectin immunofluorescence, high content | inhibition, % at 2 µM | AID 1246;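 active = inhibition above the batch mean plus 3 SD, and confirmed as a hit on visual image review, cut at about 43% in these data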;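 also: 0% = TNF-stimulated DMSO wells and 100% = unstimulated control wells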
NFkB transloc pot = enhances IL-1B driven NFkB nuclear translocation; HUVEC IL-1B NFkB p65 nuclear translocation imaging; activation, % at 2 µM; 94,000 tested, 0.3% active; AID 819;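 active = activation above 40%, about the mean plus 3 SD, also judged a hit on visual image review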;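 also: percent activation is computed from the nuclear over cytoplasmic p65 intensity ratio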
HUVEC tox TNFa = toxic to HUVEC cells under TNF alpha stimulation; HUVEC TNFalpha-stimulated, Hoechst cell count, imaging; cell count reduction, % at 2 µM; 93,000 tested, 0.17% active;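 active = cell count reduction exceeding the screen mean by over 5 SD, scaled to untreated wells per plate, cut at about 78% in these data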;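 also: cells counted after 24 h of TNF alpha exposure following the 1 h pretreatment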
HUVEC tox IL1B = HUVEC cytotoxicity counter-screen, IL-1B stimulated | HUVEC cell count loss, Hoechst imaging | cell count reduction, % at 2 µM | 94,000 tested, 0.41% active | AID 845;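 active = cell count reduction more than 3 SD above the screen-wide mean, cut at about 70% in these data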;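 also: normalized per plate to untreated control cells as the no-loss baseline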
IL1B NFkB inh = blocks IL-1B driven NFkB nuclear translocation in HUVEC cells; HUVEC IL-1B NFkB p65 nuclear translocation imaging; inhibition, % at 2 µM; 94,000 tested, 0.43% active;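 active = inhibition above about 30% together with a positive call from visual inspection of the well image, limit read from the data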;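 also: nuclear over cytoplasmic p65 intensity ratio measured by imaging; 0% = IL-1B stimulated DMSO wells and 100% = unstimulated DMSO wells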
* marks the source's active call; other numbers are inactive results. In the library only some 1.7% were active in any assay of this set; here they are far more common.

For Cc1[nH]nc2c1C1(C(=O)N(Cc3ccc(Cl)cc3)c3ccccc31)C(C#N)=C(N)O2 (stereo unspecified) the results were VCAM1 TNFa inh -30, E-sel TNF inh 100*, NFkB transloc pot -8, HUVEC tox IL1B -15 and IL1B NFkB inh 8.
O=C(c1ccco1)N1CCN(Cc2cccc(F)c2)CC1 was read as VCAM1 TNFa inh 9, E-sel TNF inh -23, NFkB transloc pot -7, HUVEC tox TNFa -8, HUVEC tox IL1B -52 and IL1B NFkB inh 7.
Screening CC(=O)c1cccc(NC(=O)NCc2cccs2)c1 returned VCAM1 TNFa inh 14, E-sel TNF inh 3, NFkB transloc pot 46*, HUVEC tox TNFa 5, HUVEC tox IL1B -24 and IL1B NFkB inh -46.
COc1cc(OC)c(NC(=O)c2ccco2)cc1Cl was read as VCAM1 TNFa inh 4, E-sel TNF inh 100*, NFkB transloc pot 13, HUVEC tox TNFa -1, HUVEC tox IL1B -69 and IL1B NFkB inh -13.
Screening S=C(NCc1ccco1)Nc1cc(Cl)c(Cl)cc1Cl returned E-sel TNF inh 29.
`O=C(CC12CC3CC(CC(C3)C1)C2)NC(=S)NCc1ccccc1` gave E-sel TNF inh -34.
Screening COc1ccc(C(=O)NC(=S)NCc2ccc(-c3nc4ccccc4o3)cc2)cc1OC returned VCAM1 TNFa inh -9, E-sel TNF inh 8, NFkB transloc pot 24, HUVEC tox TNFa 2, HUVEC tox IL1B -29 and IL1B NFkB inh -24.
`CCOc1ccccc1NC(=O)/C(C#N)=C/c1c(C)nn(-c2ccc(F)cc2)c1Cl` gave E-sel TNF inh -18.
CCn1cc(C(=O)NCCCOC)c2cc(OC)c(OC)cc2c1=O was read as E-sel TNF inh -21.
`CC(=O)Nc1ccc(S(=O)(=O)NC(C(=O)O)C2=CCC=CC2)cc1` (stereo unspecified) gave VCAM1 TNFa inh 6, E-sel TNF inh 3, NFkB transloc pot 2, HUVEC tox TNFa -7, HUVEC tox IL1B 10 and IL1B NFkB inh -2.
Screening Cc1ccc(N/N=C/c2ccc(N3CCOCC3)cc2)cc1C returned VCAM1 TNFa inh 67*, E-sel TNF inh -6, NFkB transloc pot -3, HUVEC tox IL1B 3 and IL1B NFkB inh -6.
Screening COc1cccc(C(=O)Nc2nnc(-c3cccs3)s2)c1 returned VCAM1 TNFa inh 13, E-sel TNF inh -11, NFkB transloc pot 31, HUVEC tox TNFa -8, HUVEC tox IL1B 8 and IL1B NFkB inh -31.
Screening CCOC(=O)CSc1nnc(Cc2ccccc2)n1CC1CCCO1 (stereo unspecified) returned VCAM1 TNFa inh 10, E-sel TNF inh 6, NFkB transloc pot 52*, HUVEC tox TNFa -8, HUVEC tox IL1B 14 and IL1B NFkB inh -52.
`COC(=O)C1=C(C)N(CCc2ccccc2)C(=O)C1` gave VCAM1 TNFa inh 7, E-sel TNF inh -21, NFkB transloc pot -88, HUVEC tox TNFa 16, HUVEC tox IL1B 93* and IL1B NFkB inh 88*.
O=[N+]([O-])c1ccc(Sc2nc3ccccc3o2)c([N+](=O)[O-])c1 was read as VCAM1 TNFa inh 73*, E-sel TNF inh 38, NFkB transloc pot 16, HUVEC tox TNFa 35, HUVEC tox IL1B -10 and IL1B NFkB inh -16.
COc1cc(NC(=O)Nc2cccc(C(C)=O)c2)cc(OC)c1OC was read as VCAM1 TNFa inh 22, E-sel TNF inh -17, NFkB transloc pot -8, HUVEC tox TNFa -17, HUVEC tox IL1B 72* and IL1B NFkB inh 8.
Screening O=S(=O)(NC12CC3CC(CC(C3)C1)C2)c1ccc(F)cc1 returned VCAM1 TNFa inh -4, E-sel TNF inh 19, NFkB transloc pot 2, HUVEC tox TNFa 8, HUVEC tox IL1B 14 and IL1B NFkB inh -2.
O=C(CCSc1ccccc1)NCC1CCCO1 (stereo unspecified) was read as VCAM1 TNFa inh 1, E-sel TNF inh -20, NFkB transloc pot -8, HUVEC tox TNFa -23, HUVEC tox IL1B -31 and IL1B NFkB inh 8.
Screening O=C(Nc1ccc2nc(-c3cccs3)[nH]c2c1)c1cccs1 returned VCAM1 TNFa inh 6, E-sel TNF inh -7, NFkB transloc pot -6, HUVEC tox TNFa -25, HUVEC tox IL1B 90* and IL1B NFkB inh 6.
Screening CNS(=O)(=O)c1cccc(C(=O)OCC(=O)Nc2ccc(OC)cc2[N+](=O)[O-])c1 returned E-sel TNF inh 7.
Screening COC(=O)c1c[nH]n2c(=O)cc(C)nc12 returned VCAM1 TNFa inh -11, E-sel TNF inh -3, NFkB transloc pot -47, HUVEC tox TNFa -4, HUVEC tox IL1B 5 and IL1B NFkB inh 47*.
Screening CCC1CCCCN1C(=O)CSc1nnc(-c2cccs2)o1 (stereo unspecified) returned VCAM1 TNFa inh 19, E-sel TNF inh -15, NFkB transloc pot -97, HUVEC tox TNFa -6, HUVEC tox IL1B 86* and IL1B NFkB inh 97*.
For COc1ccc(C2=Nn3c(nnc3-c3ccccc3OC)SC2)cc1OC the results were VCAM1 TNFa inh 48*, E-sel TNF inh -24, NFkB transloc pot -29, HUVEC tox TNFa 55, HUVEC tox IL1B -90 and IL1B NFkB inh 29.
CCC(C)(C)NC(=O)c1ccc2c(c1)OCCO2 was read as E-sel TNF inh -3.
Screening COc1ccc(Cl)cc1NC(=S)NCc1ccco1 returned VCAM1 TNFa inh 18, E-sel TNF inh 100*, NFkB transloc pot -11, HUVEC tox TNFa 10, HUVEC tox IL1B -4 and IL1B NFkB inh 11.
`Cc1ccc(S(=O)(=O)NNC(=O)C2COc3ccccc3O2)cc1C` (stereo unspecified) gave E-sel TNF inh -14.
For COc1ccc2c(c1)C1NC(=S)NC(C)(O2)C1C(=O)Nc1ccccc1C (stereo unspecified) the results were VCAM1 TNFa inh -4, E-sel TNF inh -63, NFkB transloc pot -1, HUVEC tox TNFa 6, HUVEC tox IL1B -5 and IL1B NFkB inh 1.
Screening COc1cccc(NS(=O)(=O)c2ccc3[nH]cc(C(=O)NCCC(C)C)c(=O)c3c2)c1 returned VCAM1 TNFa inh -5, E-sel TNF inh 33, NFkB transloc pot -19, HUVEC tox TNFa -22, HUVEC tox IL1B 91* and IL1B NFkB inh 19.
`COc1cccc(CNC(=O)C2CCCN(S(=O)(=O)c3c(C)n[nH]c3C)C2)c1` (stereo unspecified) gave VCAM1 TNFa inh -18, NFkB transloc pot 8, HUVEC tox TNFa 79*, HUVEC tox IL1B -16 and IL1B NFkB inh -8.
CC(=O)c1coc2ccc(OCCN3CCCCC3)cc12 was read as VCAM1 TNFa inh -24, NFkB transloc pot 43*, HUVEC tox TNFa -13, HUVEC tox IL1B -27 and IL1B NFkB inh -43.
Screening COc1ccccc1N1CCN(c2cc(C)nc3nc(C)nn23)CC1 returned E-sel TNF inh 18.
Screening Fc1ccc(N2CCN(C(c3cccs3)c3nnnn3C3CCCC3)CC2)cc1 (stereo unspecified) returned VCAM1 TNFa inh -5, NFkB transloc pot 3, HUVEC tox TNFa -35, HUVEC tox IL1B 4 and IL1B NFkB inh -3.
